Experimental data reported in PubChem BioAssay AID1345083 (National Center for Advancing Translational Sciences (NCATS), 2018).
The whole screen tested about 94,000 compounds, of which about 6,200 (6.6%) were called active. About 31% were inconclusive and are not listed. This is one part of a sample in which actives are shown more often than they occur. Values without a mark were called inactive. Calls come from the whole dose curve; as a rule, active = well fitted inhibition curve with a large enough effect; inconclusive = small, poorly fitted or top-dose-only effect; inactive = flat fitted curve, though single readings scatter.

Experiment: Cytotoxic Profiling in HEK 293 Cell Line of Diverse Libraries Using Quantitative High-Throughput Screening; note: nearly all actives have a fitted effect of over 60% in size
Settings: HEK 293 viability, ATP luminescence (CellTiter-Glo), 48-72 h; series mostly up to 115 µM; activity change, negative = cytotoxicity: at the top concentration
Method in brief: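 HEK 293 cells seeded at 250 cells/well were exposed to compound for 48 or 72 hr at 37 degree Celsius. Viability taken as ATP content by CellTiter-Glo luminescence.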
% is set by controls: 0 for no effect and ±100 for the full control effect; potency is the fitted concentration of half-maximal effect.

Compound	activity change, negative = cytotoxicity	Potency	outcome
COC[C@H]1C[C@@H](NC(=O)c2cc(C)oc2C(F)(F)F)[C@H](O)[C@@H]1O	-0.359% [at 172 µM]	–	–
CC[C@H]1CN(C(=O)c2cccnc2)CC[C@H]1CC(=O)NCc1cccnc1	-7.23% [at 172 µM]	–	–
CC(=O)c1c(C)nn(CC(=O)N2CCC(c3cc(C(C)C)n[nH]3)CC2)c1C	2.16%	–	–
O=C(NC1CC1)c1ccc(CC2CCN(C(=O)c3ccccn3)CC2)cc1	-25.9%	–	–
CC(C)S(=O)(=O)N1CCC(OCc2noc(C3CCCO3)n2)CC1 (stereo unspecified)	0.452%	–	–
O=[S+]1([O-])NC2(CCN(Cc3ccccc3)CC2)COc2ccccc21	-3.51%	–	–
COc1ccccc1-c1cnc(Nc2ccncc2)c2c1CCO2	–	63.1 µM (active)	–
CN1[C@@H](CCC(=O)N2CCN(c3ccccn3)CC2)CNC(=O)[C@@H]2[C@H]1CCN2Cc1csnn1	1.42%	–	–
COCc1ccc2c(c1)c(OC(C)(C)C(=O)N1CCN(C)CC1)nn2Cc1cccnc1	–	–	inactive [at 172 µM]
CNC(=O)[C@@H]1CN(C(=O)Cn2c(=O)oc3ccccc32)C[C@H]1c1nc(C)no1	-8.64%	–	–
C[C@@H](NC(=O)c1cccnc1)c1c(-c2ccc(F)cc2)noc1C(=O)O	4.65% [at 172 µM]	–	–
N#Cc1ccc(CN2CCC3(Cc4ccccc4NC3=O)C2)cc1 (stereo unspecified)	–	89.1 µM (active)	–
O=C(Nc1ccc([C@H]2OCC(=O)N(C3CCOCC3)[C@@H]2CO)cc1)c1ccc(F)c(Cl)c1	-13%	–	–
Cc1nnc(-c2cc(-c3ccccc3)ccn2)n1CCc1ccccc1	–	89.1 µM (active)	–
COCCS(=O)(=O)c1ncc(CN2CCCCO2)n1Cc1ccccc1	-24%	–	–
CN(C(=O)NCc1ccccc1)C1CCc2nn(CC3CC3)c(=O)n2CC1 (stereo unspecified)	-7.23%	–	–
CN1c2cc(C(=O)N3CCC(C(N)=O)CC3)ccc2C(=O)N2CCCCC21 (stereo unspecified)	4.63%	–	–
CN1CCCCCCN(S(=O)(=O)N(C)C)CCC1=O	–	–	inactive
O=C(O)[C@@H]1CN(C(=O)CCCn2cncn2)C[C@H]1c1ccc2c(c1)OCO2	2.24%	–	–
COCc1ccc2c(c1)c(OC(C)(C)C(=O)NC1CCC(O)CC1)nn2Cc1cccnc1 (stereo unspecified)	-3.5%	–	–
Cc1cc(C(=O)N2CCCCC2c2noc(COc3ccc(F)cc3)n2)nn1C (stereo unspecified)	-29.3%	–	–
CCN(Cc1ccccc1)C(=O)CC1CCCN(c2cnn(CCOC)c(=O)c2)C1 (stereo unspecified)	-1.1%	–	–
CC(=O)N1CCCN(C(=O)c2cnc3c(c2)N(C(=O)Cc2ccc(C(C)C)cc2)CCC3)CC1	-27.9%	–	–

Compound	activity change, negative = cytotoxicity	Potency	outcome
COc1ccccc1NC(=O)C1c2ccccc2C(=O)N(CC(C)C)C12CCCC2 (stereo unspecified)	–	70.8 µM (active)	–
Cc1cccc2c(C3CCN(S(=O)(=O)c4cc(Cl)cc(Cl)c4)CC3)c[nH]c12	–	25.1 µM (active)	–
COc1ccc(CN2CCC3(CC2)COc2ccccc2CN3)cc1	3.7%	–	–
COCCOc1cc(=O)n2c(c1C(=O)NCc1ccccc1)CCOCC2	–	–	inactive
CN(Cc1cccc2ccccc12)C1CCc2ccccc21 (stereo unspecified)	1.89% [at 172 µM]	–	–
O=C(NCc1ccccc1)[C@@H]1Cc2nc[nH]c2CN1Cc1cccc(OC(F)(F)F)c1	–	70.8 µM (active)	–
CN(CC1(C)CCOCC1)S(=O)(=O)C1CC1	-3.58%	–	–
COc1ccc(NC(=O)c2cc3c(N(C)Cc4ccccc4)nc(C)cn3n2)cc1F	-23.2%	–	–
C=CCn1cc2c3c(cccc31)[C@H](CC(C)C)N[C@H](C(=O)NCC1CC1)C2	–	79.4 µM (active)	–
COc1ccc(CNC(=O)N2CCC3(CC2)CC(OCC2CC2)CCO3)cc1 (stereo unspecified)	-2.8%	–	–
Cn1cnc(S(=O)(=O)N[C@@H]2CCOC[C@H]2Oc2ccc(C(N)=O)cc2)c1	3.24%	–	–
COc1ccc(S(=O)(=O)N2CCc3c(C(=O)NCc4ccncc4)cccc32)cc1	–	35.5 µM (active)	–
CC(C)N1Cc2cc(C(=O)O)sc2C1	10.9%	–	–
O=C(Nc1cccnc1)O[C@H]1COCCN(c2nc3ccccc3s2)C1	-19% [at 172 µM]	–	–
COC(=O)CCNC(=O)C1c2ccccc2C(=O)N(CC(C)C)C12CCCC2 (stereo unspecified)	-8.33%	–	–
O=C1CCN(C(=O)c2nccc3ccccc23)CCOCCN1	-0.481%	–	–
COc1ccccc1C(=O)NCC1Cn2cccc2C(=O)N1Cc1cccnc1 (stereo unspecified)	-6.07%	–	–
NCC(=O)N1Cc2ccccc2CC2(CCCCN2CC2CCOCC2)C1 (stereo unspecified)	-4.35%	–	–
O=C(c1cn2cc(-c3cccnc3)sc2n1)N1CCCCC1	-5.61%	–	–
CC(=O)N1CCC(N[C@H]2C[C@@H](Cc3cc(CN(C)c4ccccc4)on3)C2(C)C)CC1	–	70.8 µM (active)	–
Cc1cc(S(=O)(=O)N2CCC(n3cnnc3C(C)C)CC2)ccc1F	-7.71%	–	–
CCOC(=O)c1ccc(NC(=O)CCn2ccn3nc4c(c3c2=O)CCCC4)cc1	-21.7%	–	–
COc1ccc2c(c1)OCC(C(=O)N1CCCN(c3ncccn3)CC1)C2 (stereo unspecified)	–	–	inactive
